697 NFkB inh – inhibitors of PMA/ionomycin-induced NF-kB reporter, 697 cells, primary screen, B-cell NF-kB inhibitor project, cell-based, luminescence, uHTS; AID 435022, 2010; inhibition, % at 4 µM; 0.33% of 330,000 active; 697 B-cell NF-kB luciferase reporter, 16 h; in the data active = inhibition above about 35%
Beta apoptosis – inhibitors of cytokine-induced beta cell apoptosis, primary screen, luminescence; INS-1E cytokine-induced death, ATP luminescence, 48 h; percent of positive-control rescue, neutral wells zero; protection from apoptosis, % (no concentration beside the values); 0.8% of 300,000 active;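 active = Every replicate reaches about 75%, or at least half do and their mean reaches it too, limit read from the data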;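 note: 0% = cytokine-treated negative control wells and 100% = positive control rescue; higher means more ATP so stronger rescue from cytokine killing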
Jurkat NFkB inh – inhibitors of induced NF-kB luciferase reporter, primary screen, TCR NF-kB activation inhibitor project, cell-based, luminescence, uHTS; Jurkat, PMA/ionomycin-induced NF-kB luciferase reporter; inhibition, % at 4 µM; 0.53% of 330,000 active; AID 435003, 2010; in the data active = inhibition above about 50%
Mdm2-MdmX inh – inhibitors of human Mdm2-MdmX association, primary screen, cell-based, luminescence, split luciferase, SaOS-2, uHTS. inhibition, % at 8 µM. Protein Mdm4 (Homo sapiens) + E3 ubiquitin-protein ligase Mdm2 (Homo sapiens), …. SaOS-2 split-luciferase Mdm2/MdmX complementation. 3% of 330,000 active;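 active = inhibition of at least 50% at 8 µM in the primary screen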
Gli-Sufu antag – Gli-Sufu pathway antagonists, primary screen, luciferase luminescence, Sufu-KO-LIGHT cells, uHTS; 0.74% of 340,000 active; inhibition, % at 5 µM; Sufu-KO-LIGHT fibroblasts, Gli luciferase reporter luminescence;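 active = inhibition above about 55%, limit read from the data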;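 note: 0% = DMSO-treated cells and 100% = wells with medium but no cells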
Mdm2-MdmX conf – Mdm2-MdmX complex disruptors, retested hits, confirmation, luminescence, single concentration; shares compounds with Mdm2-MdmX inh; Mdm2-MdmX binding, luminescent assay; inhibition, % at 8 µM; 55% of 10,000 active; AID 489028, 2010; in the data active = inhibition above about 40%
Full FLuc ctr – full-length luciferase signal inhibition, confirmation, counter-screen for Mdm2/MdmX interaction inhibitor project, cell-based, single concentration, SaOS-2. shares compounds with Mdm2-MdmX inh. SaOS-2 full-length luciferase counterscreen, luminescence. inhibition, % at 8 µM. 77% of 6,200 active. AID 504607, 2011;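 active = mean inhibition at 8 µM reaching about 37%, which flags the compound as non-specific, limit read from the data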;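 note: p53-null SaOS-2 cells with luciferase driven by a doxycycline-inducible promoter; compound on cells about two nights before reading with doxycycline added after day one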
The depositor's hits bear a star. Most compounds without a hit are left out; they make up all but 4% or so of the library.

How did CCC(C)NC(=O)c1cc(-c2ccc(OC)cc2)on1 (centres undefined) do in these assays?
697 NFkB inh: -94; Jurkat NFkB inh: -132; Mdm2-MdmX inh: -97; Gli-Sufu antag: -24

Results for O=C(Cc1n[nH]c(=O)c2ccccc12)OCC(=O)c1ccc2c(c1)OCCO2 ?
697 NFkB inh: -30; Beta apoptosis: 13; Jurkat NFkB inh: 43; Mdm2-MdmX inh: 55*; Gli-Sufu antag: 2; Mdm2-MdmX conf: 68*; Full FLuc ctr: 94*

What do the screens show for `CCCCn1c(CCCNC(=O)c2ccco2)nc2ccccc21`?
697 NFkB inh: -14; Jurkat NFkB inh: -1; Mdm2-MdmX inh: -1; Gli-Sufu antag: 11

Results for Brc1ccc(-c2noc3c2-c2nc(C4CCCCC4)sc2CC3)cc1 ?
697 NFkB inh: 22; Beta apoptosis: -3; Jurkat NFkB inh: 0; Mdm2-MdmX inh: -16; Gli-Sufu antag: -7

How did COc1cc(NC(=O)Cc2nn(C)c(=O)c3ccccc23)cc(OC)c1 do in these assays?
697 NFkB inh: -17; Jurkat NFkB inh: 12; Mdm2-MdmX inh: 18; Gli-Sufu antag: 24

What do the screens show for `Cc1ccc(C(=O)COC(=O)CNC(=O)c2ccccc2)s1`?
697 NFkB inh: 0; Beta apoptosis: -1; Jurkat NFkB inh: -3; Mdm2-MdmX inh: -13; Gli-Sufu antag: -5

What do the screens show for `O=C(NCC1CCCC(CNC(=O)N2CCc3ccccc32)C1)N1CCc2ccccc21` (centres undefined)?
697 NFkB inh: -1; Beta apoptosis: 6; Jurkat NFkB inh: 3; Mdm2-MdmX inh: 10; Gli-Sufu antag: 9

Results for COc1ccc(-c2cc(C(F)(F)F)c(C#N)c(SCC(=O)Nc3ccccc3C#N)n2)cc1 ?
697 NFkB inh: 12; Beta apoptosis: 14; Jurkat NFkB inh: -7; Mdm2-MdmX inh: 53*; Gli-Sufu antag: 2; Mdm2-MdmX conf: 13

Results for O=C(N/N=C/c1ccccc1O)C1CC(=O)N(c2ccc(Cl)cc2)C1 (centres undefined) ?
697 NFkB inh: -6; Beta apoptosis: 84*; Jurkat NFkB inh: 1; Mdm2-MdmX inh: 76*; Gli-Sufu antag: 20; Mdm2-MdmX conf: 59*; Full FLuc ctr: 37*

What do the screens show for `CC(=O)Nc1ccc(SCC(=O)c2cc(C)n(-c3ccccc3F)c2C)cc1`?
697 NFkB inh: -111; Beta apoptosis: -1; Jurkat NFkB inh: -15; Mdm2-MdmX inh: 72*; Gli-Sufu antag: 41; Mdm2-MdmX conf: 82*; Full FLuc ctr: 73*

How did Cc1sc(NC(=O)c2ccco2)nc1-c1ccc2c(c1)CC(C)N2C(=O)C1CC1 (centres undefined) do in these assays?
697 NFkB inh: -4; Beta apoptosis: 27; Jurkat NFkB inh: -4; Mdm2-MdmX inh: 85*; Gli-Sufu antag: -22; Mdm2-MdmX conf: 55*; Full FLuc ctr: 53*

How did CC1CCN(c2ccc([N+](=O)[O-])cc2C(=O)O)CC1 do in these assays?
697 NFkB inh: 1; Beta apoptosis: -1; Jurkat NFkB inh: -5; Mdm2-MdmX inh: 4; Gli-Sufu antag: -5

Results for Cc1oc(-c2ccc(Cl)cc2)cc1C(=O)NC1CCN(Cc2ccccc2)CC1 ?
697 NFkB inh: 4; Jurkat NFkB inh: -12; Mdm2-MdmX inh: 60*; Gli-Sufu antag: 9; Mdm2-MdmX conf: 28

What do the screens show for `COc1ccc(S(=O)(=O)Cc2ccc(C(=O)N3CCN(c4cccc(C)c4C)CC3)o2)cc1`?
697 NFkB inh: -25; Jurkat NFkB inh: 48; Mdm2-MdmX inh: 63*; Gli-Sufu antag: 12; Mdm2-MdmX conf: 61*; Full FLuc ctr: 47*

Screening data deposited in PubChem by several laboratories.
